An excerpt weighted towards active compounds, which were near 3.1% of everything screened.
MITF TRPM1 inh: inhibitors of MITF-driven TRPM1 promoter in melanoma cells; hit rate 0.83% among 330,000; SK-MEL-5 TRPM1 promoter luciferase, 24 h; inhibition, % at 12.5 µM;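 active means mean inhibition across replicates of 60% or more, whatever share of single replicates reaches that level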
ABHD5 PLIN5 PPI: blocks binding of human ABHD5 to perilipin-5 | Split G. princeps luciferase complementation, luminescence, 4 h | inhibition, % at 4 µM | hit rate 0.78% among 360,000;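 active means inhibition above the mean inhibition across every tested compound plus 3 SD, cut at about 22% in these data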
Target sequence (Q00G26 whole entry, looked up): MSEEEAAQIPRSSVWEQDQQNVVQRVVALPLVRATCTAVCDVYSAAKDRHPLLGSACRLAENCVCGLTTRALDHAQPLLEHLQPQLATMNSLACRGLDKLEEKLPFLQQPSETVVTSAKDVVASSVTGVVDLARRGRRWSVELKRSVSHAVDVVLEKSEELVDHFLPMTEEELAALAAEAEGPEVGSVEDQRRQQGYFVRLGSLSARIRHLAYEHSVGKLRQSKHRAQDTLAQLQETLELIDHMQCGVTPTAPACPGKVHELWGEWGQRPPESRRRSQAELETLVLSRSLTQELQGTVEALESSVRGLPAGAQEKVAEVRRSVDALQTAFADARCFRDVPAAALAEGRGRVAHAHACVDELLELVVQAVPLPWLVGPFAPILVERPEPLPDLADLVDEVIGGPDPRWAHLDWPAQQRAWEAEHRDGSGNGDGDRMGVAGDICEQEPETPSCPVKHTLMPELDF
Target sequence (Q8WTS1 whole entry, looked up): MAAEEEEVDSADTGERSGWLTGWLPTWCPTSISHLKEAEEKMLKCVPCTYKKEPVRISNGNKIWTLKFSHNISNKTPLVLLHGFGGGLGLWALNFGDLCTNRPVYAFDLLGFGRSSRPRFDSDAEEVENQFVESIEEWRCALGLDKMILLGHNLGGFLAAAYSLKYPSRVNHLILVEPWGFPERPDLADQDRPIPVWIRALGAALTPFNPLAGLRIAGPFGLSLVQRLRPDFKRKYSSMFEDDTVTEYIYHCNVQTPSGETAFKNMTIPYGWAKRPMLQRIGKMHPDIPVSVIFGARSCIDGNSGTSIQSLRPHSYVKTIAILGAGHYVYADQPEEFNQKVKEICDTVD
KKLEB cytotox: reduces viability of KKLEB cystic fibrosis airway cells; KKLEB CF airway cells viability, ATPlite luminescence, overnight; hits give low values; cells stimulated with P. aeruginosa culture filtrate; activity change (cytotoxicity), % at 5 µM; hit rate 0.36% among 360,000; AID 602141;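 active means corrected activity change at or below -50% at 5 µM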
CF NFkB block: cystic fibrosis NF-kB activation inhibition; KKLEB NF-kB-GFP reporter, PAF-induced, GFP fluorescence overnight; inhibition, % at 5 µM; hit rate 0.86% among 360,000; AID 588850;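 active means at least 50% inhibition at 5 µM, scaled per plate between neutral and stimulator controls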;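 further: PAF is a Pseudomonas aeruginosa culture filtrate used as stimulus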
Peg3 promoter: Peg3 promoter activity inhibition | hit rate 1.7% among 360,000 | AID 588405 | inhibition, % at 20 µM | HeLa PEG-Prom luciferase reporter, luminescence, overnight;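 active means inhibition of at least 50% at 20 µM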
HIF-2a block: HIF-2a inhibition | 786-0 RCC cells HIF-2a reporter, luciferase luminescence, overnight | inhibition, % at 18.8 µM | hit rate 0.72% among 360,000 | AID 624352;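 active means inhibition of the luminescence signal of 40% or more relative to plate controls, in a single-dose primary screen at 18.75 µM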
Each line names hits and unclear results; the compound was inactive in the other large screens.

Oc1ccc2ccccc2c1-c1sc(Nc2ccccc2)n[n+]1-c1ccc(F)cc1	none
Cc1cc(C)nc(SCc2ccc(C(=O)N/N=C/c3ccco3)cc2)n1	none
O=S(=O)(c1ccccc1)N1CCN(c2ccnc3cc(Cl)ccc23)CC1	none
O=C(NCCN1CCCCC1)Nc1cccc(F)c1	none
N#C/C(=C\c1ccncc1)c1nc2ccccc2c(=O)[nH]1	none
COc1ccc(Nc2nc(Nc3ccc(OC)cc3)nc(-n3[nH]c(=O)c(C)c3C)n2)cc1	CF NFkB block 87
O=C(Nc1cccc2ccccc12)c1ccc(F)cc1	none
CC(=O)C1CCC2C3CC=C4CC(SC(=N)N)CCC4(C)C3CCC12C (centres undefined)	MITF TRPM1 inh 90.2, Peg3 promoter 97.0
CCC(=O)N1CCc2cc(S(=O)(=O)CCC(=O)N3CCCC(C)C3)ccc21 (centres undefined)	none
Cc1ccccc1CNC(=O)c1ccccc1SCC(=O)NCc1ccco1	none
COc1cc(C(C(=O)NC2CCCC2)N(Cc2ccco2)C(=O)c2snc(C(N)=O)c2N)cc(OC)c1OC (centres undefined)	none
COc1cc2c3nnc(-c4ccc(F)cc4)c-3cn(Cc3cccc(C)c3)c2cc1OC	KKLEB cytotox -77, Peg3 promoter 100 (no result: MITF TRPM1 inh)
COc1ccc(OC)c(NC(=O)COC(=O)c2c3c(nc4ccccc24)CCCC3)c1	Peg3 promoter 78.2
O=C(/C=C/c1ccccc1)c1c[nH]c2ccccc12	none
CC(C)CNC(=O)c1c(N)n(/N=C/c2ccccn2)c2nc3ccccc3nc12	Peg3 promoter 53.6
Cc1ccc(C)c(C(=O)CCC(=O)O)c1	none
CC1(C)OC(C(O)(c2ccccc2)c2ccccc2)[C@@H](C(O)(c2ccccc2)c2ccccc2)O1 (some centres undefined)	Peg3 promoter 64
O=C(Cn1nnc(-c2ccc(CN3CCOCC3)cc2)n1)Nc1nc(-c2ccccc2)cs1	KKLEB cytotox -51
Cc1ccc(C(=O)COC(=O)c2ccncc2)cc1[N+](=O)[O-]	none
COc1cc(N2CCCC2)c(OC)cc1/C=C(/C#N)c1ccc(Br)cc1	Peg3 promoter 52.7
COc1cc(C(=O)C(=O)N2CCN(c3ccccc3)CC2)cc(OC)c1OC	none (no result: MITF TRPM1 inh, KKLEB cytotox, CF NFkB block, Peg3 promoter)
CCC(=O)Nc1nnc(S(=O)(=O)N2c3ccccc3CC2C)s1 (centres undefined)	none
CCC(C)(C)n1nnnc1CN(Cc1ccc(Cl)cc1)Cc1ccco1	none
Cc1coc2c(C)c3oc(=O)cc(-c4ccccc4)c3cc12	Peg3 promoter 74.5
CCN(CC)c1ccc(/C=N/NC(=O)c2nnn(-c3nonc3N)c2C(C)C)c(O)c1	MITF TRPM1 inh 68.2, Peg3 promoter 53.0
Cc1ccc(C(C)C)c(OCc2nn(CC(=O)c3ccc(OC(F)F)cc3)c3[n+]2CCCCC3)c1	MITF TRPM1 inh 102.3, Peg3 promoter 105.4
Fc1ccc(-n2nnc(-c3cnc4ccccc4c3)n2)cc1	Peg3 promoter 52
OCCCn1c(C2CCCN2c2nc(-c3ccc(Cl)cc3)cs2)nc2cc(Cl)c(N3CCCCC3)cc21 (centres undefined)	Peg3 promoter 72
COc1cc2c(O)c3c(c(-c4ccc5c(c4)OCO5)c2cc1OC)C(=O)OC3	KKLEB cytotox -73, CF NFkB block 76, Peg3 promoter 81
Cc1cccc(C)c1-n1nnnc1C(c1ccccc1)N1CCN(C/C=C/c2ccccc2)CC1 (centres undefined)	none (no result: MITF TRPM1 inh)
CCOC(=O)C1(CCOC)CCN(C2C3CC4CC(C3)CC2C4)CC1 (centres undefined)	none
CN1CCN(C2Cc3cc(F)ccc3Sc3ccc(Cl)cc32)CC1 (centres undefined)	none
Clc1ccc(-c2nnc(Sc3nc4ccccc4o3)c3ccccc23)cc1	none
Oc1cc(Nc2ccccc2)cc2cccnc12	CF NFkB block 78
CC(C)CC(=O)/C=C/n1c(=S)oc2ccccc21	MITF TRPM1 inh 76.0, KKLEB cytotox -76.9, CF NFkB block 91.8, Peg3 promoter 107.0, HIF-2a block 90.7
COc1ccccc1C(=O)NS(=O)(=O)c1ccc(C)cc1	none
